Results on 36 molecules are retold here after PubChem BioAssay (Tox21).

Inconclusive results are not listed. Entries that show only a call come without a potency. The source made the active and inactive calls. Calls follow the shape of the dose curve; as a rule, active = well fitted curve in the direction sought with a large enough effect in the repeat runs; inconclusive = weak or mixed curves; inactive = no such curve, though single readings can be large; an effect the other way counts as inactive or inconclusive.
Also: nearly all actives have a fitted effect of over 50% in size.
Potency is read from the fitted curve at half-maximal effect.

Sequence of Cytochrome P450 1A2 (Homo sapiens) (P05177 whole entry, looked up): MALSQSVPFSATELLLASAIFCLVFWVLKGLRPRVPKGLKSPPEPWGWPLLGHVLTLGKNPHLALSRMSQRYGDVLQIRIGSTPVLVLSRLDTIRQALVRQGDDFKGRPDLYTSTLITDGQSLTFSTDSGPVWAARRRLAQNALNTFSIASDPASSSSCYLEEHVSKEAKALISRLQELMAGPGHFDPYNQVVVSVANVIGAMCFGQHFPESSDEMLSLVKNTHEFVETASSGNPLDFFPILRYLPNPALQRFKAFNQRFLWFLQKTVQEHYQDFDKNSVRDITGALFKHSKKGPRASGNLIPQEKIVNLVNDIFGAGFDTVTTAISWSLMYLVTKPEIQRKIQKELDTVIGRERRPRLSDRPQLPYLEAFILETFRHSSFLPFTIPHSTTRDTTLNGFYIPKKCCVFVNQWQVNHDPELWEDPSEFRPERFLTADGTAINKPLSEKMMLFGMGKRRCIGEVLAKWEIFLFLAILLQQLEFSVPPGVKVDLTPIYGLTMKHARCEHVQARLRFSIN
Sequence of Voltage-gated inwardly rectifying potassium channel KCNH2 (Homo sapiens) (Q12809 whole entry, looked up): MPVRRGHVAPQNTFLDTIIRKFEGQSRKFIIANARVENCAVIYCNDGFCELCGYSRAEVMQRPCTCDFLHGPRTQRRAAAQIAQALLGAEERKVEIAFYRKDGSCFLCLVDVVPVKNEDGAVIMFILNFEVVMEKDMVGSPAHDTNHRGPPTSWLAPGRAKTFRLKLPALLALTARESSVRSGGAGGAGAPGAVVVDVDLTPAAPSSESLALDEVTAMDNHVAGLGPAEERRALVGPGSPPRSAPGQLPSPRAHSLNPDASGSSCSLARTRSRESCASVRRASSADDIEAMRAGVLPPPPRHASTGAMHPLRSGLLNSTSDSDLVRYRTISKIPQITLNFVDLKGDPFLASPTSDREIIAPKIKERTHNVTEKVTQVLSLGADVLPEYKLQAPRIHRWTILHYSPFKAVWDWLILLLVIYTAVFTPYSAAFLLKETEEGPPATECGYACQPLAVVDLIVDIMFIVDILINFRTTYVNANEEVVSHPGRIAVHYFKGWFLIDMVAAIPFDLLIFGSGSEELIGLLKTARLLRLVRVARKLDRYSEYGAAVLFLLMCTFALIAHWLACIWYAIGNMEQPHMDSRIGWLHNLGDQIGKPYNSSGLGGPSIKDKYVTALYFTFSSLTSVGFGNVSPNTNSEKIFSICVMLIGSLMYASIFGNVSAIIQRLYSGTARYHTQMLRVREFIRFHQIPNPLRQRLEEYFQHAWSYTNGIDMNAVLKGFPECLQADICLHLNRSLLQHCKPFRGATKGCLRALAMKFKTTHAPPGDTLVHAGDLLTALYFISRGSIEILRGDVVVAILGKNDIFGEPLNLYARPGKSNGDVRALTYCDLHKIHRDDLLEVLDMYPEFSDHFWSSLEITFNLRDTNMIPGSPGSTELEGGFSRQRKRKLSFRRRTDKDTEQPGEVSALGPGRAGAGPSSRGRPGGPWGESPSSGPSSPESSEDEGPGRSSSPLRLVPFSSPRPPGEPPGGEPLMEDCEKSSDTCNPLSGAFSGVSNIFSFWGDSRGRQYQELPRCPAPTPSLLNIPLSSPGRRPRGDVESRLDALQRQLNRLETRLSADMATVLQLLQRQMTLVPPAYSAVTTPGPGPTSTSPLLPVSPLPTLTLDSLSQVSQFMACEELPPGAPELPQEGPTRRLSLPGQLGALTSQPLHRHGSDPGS
Sequence of Cytochrome P450 2C9 (Homo sapiens) (P11712 whole entry, looked up): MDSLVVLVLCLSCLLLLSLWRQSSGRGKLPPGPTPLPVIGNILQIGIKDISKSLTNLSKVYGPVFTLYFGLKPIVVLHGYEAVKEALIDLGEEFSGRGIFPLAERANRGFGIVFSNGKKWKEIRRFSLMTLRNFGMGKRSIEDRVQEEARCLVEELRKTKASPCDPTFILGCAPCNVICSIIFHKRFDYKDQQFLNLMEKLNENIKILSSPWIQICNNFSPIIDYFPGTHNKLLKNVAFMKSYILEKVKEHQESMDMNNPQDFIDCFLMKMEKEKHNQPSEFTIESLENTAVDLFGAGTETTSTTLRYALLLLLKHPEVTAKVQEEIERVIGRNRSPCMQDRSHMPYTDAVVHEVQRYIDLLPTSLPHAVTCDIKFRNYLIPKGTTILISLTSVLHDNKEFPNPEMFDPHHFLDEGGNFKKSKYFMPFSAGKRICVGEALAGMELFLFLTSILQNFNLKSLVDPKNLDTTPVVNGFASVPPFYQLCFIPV

The first assay addresses Cytochrome P450 2C9 (Homo sapiens) (UniProt P11712). Nature of the assay: Cytochrome P450 Family 2 Subfamily C Member 9 (CYP2C9) small molecule antagonists: luciferase reporter qHTS assay (AID 1671198). Conditions: P450-Glo CYP2C9 enzyme assay, luciferin luminescence; series mostly up to 115 µM. An outline of the steps: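 P450-Glo proluciferin substrate with CYP2C9 enzyme; 10 min RT preincubation, then NADPH regeneration 1 h at 37C; luciferin detection reagent 20 min RT, luminescence in relative luminescence units.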
For orientation: In a reporter assay the amount or activity of a reporter protein is the signal.
In the case of `CC(C)(c1ccc(O)c(-c2ccccc2)c1)c1ccc(O)c(-c2ccccc2)c1`, the Potency was 3.17 µM (active).

Turning to `Fc1ccc(Oc2ccnc3cc(Cl)cc(Cl)c23)cc1`, the Potency is 31.7 µM (active).

As for `N#CCCC(Br)(C#N)CBr` (stereo unspecified), the Potency was 8.94 µM (active).

`COc1cc(C=O)cc2c1[C@H](COC(N)=O)[C@]1(OC(C)=O)ON2C[C@H]2[C@@H]1N2C(C)=O`: the Potency entry is “inactive”.

`O=c1ssc(Cl)c1Cl`: the Potency is 39.9 µM (active).

Regarding `c1cc[c]([Sb]([c]2ccccc2)[c]2ccccc2)cc1`, the Potency is 17.8 µM (active).

For `C[C@]12CC[C@@H]3c4ccc(OC(=O)N(CCCl)CCCl)cc4CC[C@H]3[C@@H]1CC[C@@H]2O`, the Potency entry was “inactive”.

Regarding `O=[N+]([O-])c1cc(Cl)ccc1Cl`, the Potency result was “inactive”.

On to `ClCc1ccccc1CCl`, for which the Potency result was “inactive”.

For the molecule `NC(=O)CCl`, the Potency result was “inactive”.

Consider `CC1(c2ccc(Oc3ccccc3)cc2)OC(=O)N(Nc2ccccc2)C1=O` (stereo unspecified), for which the Potency was 8.99 µM (active).

As for `COC(=O)N(C(=O)N1COC2(C(=O)OC)Cc3cc(Cl)ccc3C2=N1)c1ccc(OC(F)(F)F)cc1` (stereo unspecified), the Potency is 4.9 µM (active).

With `Cc1c(Cl)c(=O)oc2cc(OP(=O)(OCCCl)OCCCl)ccc12`, the Potency was 3.89 µM (active).

Regarding `O=C1NCN(c2ccccc2)C12CCN(CC1COc3ccccc3O1)CC2` (stereo unspecified), the Potency was 8.71 µM (active).

For the molecule `CCC(C)(C)C(=O)OC1=C(c2ccc(Cl)cc2Cl)C(=O)OC12CCCCC2`, the Potency was 31.7 µM (active).

Regarding `C[C@H]1O[C@@H](O[C@H]2[C@@H](O)C[C@H](O[C@H]3[C@@H](O)C[C@H](O[C@H]4CC[C@@]5(C)[C@H](CC[C@@H]6[C@@H]5CC[C@]5(C)[C@@H](C7=CC(=O)OC7)CC[C@]65O)C4)O[C@@H]3C)O[C@@H]2C)C[C@H](O)[C@@H]1O`, the Potency result was “inactive”.

Take `Oc1ccc(C(=C(Cl)Cl)c2ccc(O)cc2)cc1`: the Potency is 5.63 µM (active).

Take `CC(C)OC(=S)S`: the Potency was 31.7 µM (active).

For the molecule `CCCCN(CCCC)C(=S)[S-].CCCCN(CCCC)C(=S)[S-].[Zn+2]`, the Potency was 20 µM (active).

Regarding `Oc1ccc(C2(c3ccc(O)cc3)c3ccccc3-c3ccccc32)cc1`, the Potency is 20 µM (active).

As to `O=C(Nc1ccc2[nH]ccc2c1)c1cc2cc(F)ccc2n1Cc1cccc(F)c1`, the Potency was 3.56 µM (active).

With `CCc1ccccc1C`, the Potency result was “inactive”.

For the molecule `COc1ccc(OC)c(CC(C)N)c1` (stereo unspecified), the Potency entry is “inactive”.

Regarding `CC(Cl)CN(C)C` (stereo unspecified), the Potency entry is “inactive”.

In the case of `CCCCCCCCCCCCCC[P+](CCCCCC)(CCCCCC)CCCCCC` (tested in a mixture with another compound), the Potency is 22.5 µM (active).

For `CCCCCCCCCCCCCCCCCCn1cc[n+](C)c1`, the Potency was 50 µM (active).

As to `c1ccc2cc3c(cc2c1)-c1cccc2cccc-3c12`, the Potency result is “inactive”.

In the case of `CN(C)S(=O)(=O)N(SC(F)(Cl)Cl)c1ccccc1`, the Potency was 3.56 µM (active).

For `C=CC(=O)OCC(COC(=O)C=C)(COC(=O)C=C)COC(=O)C=C`, the Potency was 14.2 µM (active).

For the molecule `COC[C@H](C)N(C(=O)CCl)c1c(C)csc1C`, the Potency result was “inactive”.

Another assay addresses Cytochrome P450 1A2 (Homo sapiens) (UniProt P05177). Briefly: Cytochrome P450 Family 1 Subfamily A Member 2 (CYP1A2) small molecule antagonists: luciferase reporter qHTS assay (AID 1671199). Conditions: P450-Glo CYP1A2 enzyme, luciferin luminescence, 1 h; series mostly up to 115 µM. A digest of the protocol: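 Luminescence from luciferin formed by CYP1A2 from a proluciferin substrate, read 20 min after detection reagent. Compound was pre-incubated 10 min with enzyme-substrate, and reaction started with NADPH regeneration solution for 1 h at room temperature; furafylline control.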
For the molecule `CC(C)(c1ccc(O)c(-c2ccccc2)c1)c1ccc(O)c(-c2ccccc2)c1`, the Potency is 35.6 µM (active).

With `Fc1ccc(Oc2ccnc3cc(Cl)cc(Cl)c23)cc1`, the Potency is 0.71 µM (active).

For the molecule `COc1cc(C=O)cc2c1[C@H](COC(N)=O)[C@]1(OC(C)=O)ON2C[C@H]2[C@@H]1N2C(C)=O`, the Potency entry was “inactive”.

As to `O=c1ssc(Cl)c1Cl`, the Potency is 35.6 µM (active).

Turning to `c1cc[c]([Sb]([c]2ccccc2)[c]2ccccc2)cc1`, the Potency result was “inactive”.

Turning to `C[C@]12CC[C@@H]3c4ccc(OC(=O)N(CCCl)CCCl)cc4CC[C@H]3[C@@H]1CC[C@@H]2O`, the Potency entry was “inactive”.

In the case of `C=CC(=O)OCCCCOC(=O)C=C`, the Potency is 35.6 µM (active).

For the molecule `CCCCCCCCCCCCCCCC[n+]1ccccc1`, the Potency entry is “inactive”.

Consider `NC(=O)CCl`, for which the Potency entry is “inactive”.

Turning to `CC1(c2ccc(Oc3ccccc3)cc2)OC(=O)N(Nc2ccccc2)C1=O` (stereo unspecified), the Potency was 35.8 µM (active).

For `COC(=O)N(C(=O)N1COC2(C(=O)OC)Cc3cc(Cl)ccc3C2=N1)c1ccc(OC(F)(F)F)cc1` (stereo unspecified), the Potency result is “inactive”.

For the molecule `Oc1ccc(C(=C(Cl)Cl)c2ccc(O)cc2)cc1`, the Potency is 39.8 µM (active).

Take `Oc1ccc(C2(c3ccc(O)cc3)c3ccccc3-c3ccccc32)cc1`: the Potency was 79.6 µM (active).

Regarding `CCc1ccccc1C`, the Potency entry is “inactive”.

In the case of `COc1ccc(OC)c(CC(C)N)c1` (stereo unspecified), the Potency entry is “inactive”.

Regarding `CC(Cl)CN(C)C` (stereo unspecified), the Potency result is “inactive”.

With `CCCCCCCCCCCCCC[P+](CCCCCC)(CCCCCC)CCCCCC` (tested in a mixture with another compound), the Potency is 22.5 µM (active).

`CCCCCCCCCCCCCCCCCCn1cc[n+](C)c1`: the Potency was 56.1 µM (active).

With `c1ccc2cc3c(cc2c1)-c1cccc2cccc-3c12`, the Potency is 0.197 µM (active).

Turning to `CN(C)S(=O)(=O)N(SC(F)(Cl)Cl)c1ccccc1`, the Potency is 22.4 µM (active).

Regarding `C=CC(=O)OCC(COC(=O)C=C)(COC(=O)C=C)COC(=O)C=C`, the Potency entry is “inactive”.

As for `COC[C@H](C)N(C(=O)CCl)c1c(C)csc1C`, the Potency result was “inactive”.

The target of the next assay is Voltage-gated inwardly rectifying potassium channel KCNH2 (Homo sapiens) (UniProt Q12809). Briefly: Human Ether-a-go-go-Related Gene (hERG) channel small molecule antagonists: fluorescence cell-based qHTS assay (AID 1671200). Conditions: hERG-U2OS cells, FluxOR thallium flux fluorescence; series mostly up to 76.8 µM. An outline of the steps:
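hERG-U2OS cells plated overnight at 37 C, loaded with FluxOR II dye 1 h at RT in dark; after 10 min, thallium stimulus added. Fluorescence (480/540 nm) read kinetically for 2 min at 1 s intervals.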
For orientation: hERG is a cardiac potassium channel; its block is linked to QT prolongation.
For the molecule `CC(C)(c1ccc(O)c(-c2ccccc2)c1)c1ccc(O)c(-c2ccccc2)c1`, the Potency entry is “inactive”.

For the molecule `Fc1ccc(Oc2ccnc3cc(Cl)cc(Cl)c23)cc1`, the Potency is 24.5 µM (active).

On to `N#CCCC(Br)(C#N)CBr` (stereo unspecified), for which the Potency is 27.5 µM (active).

For `O=[N+]([O-])c1cc(Cl)ccc1Cl`, the Potency entry is “inactive”.

For `ClCc1ccccc1CCl`, the Potency result was “inactive”.

Turning to `COC(=O)N(C(=O)N1COC2(C(=O)OC)Cc3cc(Cl)ccc3C2=N1)c1ccc(OC(F)(F)F)cc1` (stereo unspecified), the Potency result was “inactive”.

Take `O=C1NCN(c2ccccc2)C12CCN(CC1COc3ccccc3O1)CC2` (stereo unspecified): the Potency was 7.56 µM (active).

Consider `CCC(C)(C)C(=O)OC1=C(c2ccc(Cl)cc2Cl)C(=O)OC12CCCCC2`, for which the Potency entry is “inactive”.

With `C[C@H]1O[C@@H](O[C@H]2[C@@H](O)C[C@H](O[C@H]3[C@@H](O)C[C@H](O[C@H]4CC[C@@]5(C)[C@H](CC[C@@H]6[C@@H]5CC[C@]5(C)[C@@H](C7=CC(=O)OC7)CC[C@]65O)C4)O[C@@H]3C)O[C@@H]2C)C[C@H](O)[C@@H]1O`, the Potency entry is “inactive”.

On to `CCC(C)c1cc(C(C)(C)C)cc(-n2nc3ccccc3n2)c1O` (stereo unspecified), for which the Potency entry was “inactive”.

On to `c1ccc(OCC2CO2)cc1` (stereo unspecified), for which the Potency entry is “inactive”.

On to `CCCCN(CCCC)C(=S)[S-].CCCCN(CCCC)C(=S)[S-].[Zn+2]`, for which the Potency entry was “inactive”.

In the case of `Oc1ccc(C2(c3ccc(O)cc3)c3ccccc3-c3ccccc32)cc1`, the Potency result was “inactive”.

In the case of `CCc1ccccc1C`, the Potency entry is “inactive”.

In the case of `COc1ccc(OC)c(CC(C)N)c1` (stereo unspecified), the Potency entry is “inactive”.

Turning to `CC(Cl)CN(C)C` (stereo unspecified), the Potency entry is “inactive”.

Take `CCCCCCCCCCCCCC[P+](CCCCCC)(CCCCCC)CCCCCC` (tested in a mixture with another compound): the Potency is 0.692 µM (active).

In the case of `CCCSP(=O)(OCC)SCCC`, the Potency result is “inactive”.

For `CCCCCCCCCCCCCCCCCCn1cc[n+](C)c1`, the Potency is 6.88 µM (active).

As for `c1ccc2cc3c(cc2c1)-c1cccc2cccc-3c12`, the Potency entry is “inactive”.

In the case of `CN(C)S(=O)(=O)N(SC(F)(Cl)Cl)c1ccccc1`, the Potency is 19.5 µM (active).

`[CH3][Hg][Cl]`: the Potency is 24.5 µM (active).

With `C=CC(=O)OCC(COC(=O)C=C)(COC(=O)C=C)COC(=O)C=C`, the Potency result is “inactive”.

Turning to `COC[C@H](C)N(C(=O)CCl)c1c(C)csc1C`, the Potency result is “inactive”.
